From PubChem
hcGAS lum: blocks human cGAS activity; Q8N884; recombinant h-cGAS, ATP depletion, Kinase-Glo luminescence; inhibition, % at 12.5 µM; 0.081% of 290,000 active
NPYLR7 agonist: activates Aedes aegypti NPYLR7 receptor; HEK293T NPYLR7/Galpha15, GCaMP6s calcium fluorescence; 0.15% of 270,000 active; activation, % at 10 µM; in the data active means activation above about 40%
mcGAS lum: inhibitors of mouse cGAS | 0.15% of 160,000 active | inhibition, % at 12.5 µM | recombinant cGAS, Kinase-Glo ATP depletion luminescence | Q8C6L5
Target sequence (Q8C6L5 whole entry, looked up): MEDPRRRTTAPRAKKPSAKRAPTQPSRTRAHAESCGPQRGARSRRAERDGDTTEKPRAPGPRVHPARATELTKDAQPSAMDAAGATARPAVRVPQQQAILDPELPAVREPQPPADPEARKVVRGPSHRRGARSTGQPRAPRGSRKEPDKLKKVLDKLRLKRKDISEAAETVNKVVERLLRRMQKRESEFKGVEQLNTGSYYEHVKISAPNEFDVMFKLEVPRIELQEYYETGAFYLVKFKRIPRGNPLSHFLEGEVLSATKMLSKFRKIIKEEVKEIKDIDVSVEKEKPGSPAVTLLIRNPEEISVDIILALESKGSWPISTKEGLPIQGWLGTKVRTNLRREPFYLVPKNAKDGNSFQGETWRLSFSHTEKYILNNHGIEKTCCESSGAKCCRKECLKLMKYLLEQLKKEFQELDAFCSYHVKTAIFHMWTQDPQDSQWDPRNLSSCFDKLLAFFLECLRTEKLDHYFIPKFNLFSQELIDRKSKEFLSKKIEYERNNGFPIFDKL
Each line names hits and unclear results; the compound was inactive in the other large screens; ! = repeats disagree. Hits are enriched below; roughly 0.24% of the tested compounds scored in any of these assays. Unless noted, no stated cut-off is given here; in the data, active means inhibition above about 40%; inactive means the rest.

C=CCNC(=O)c1cn(C(C)(C)C)c2ncccc12	none
O=[N+]([O-])c1cc([As](=O)(O)O)ccc1O	hcGAS lum 83.4! (no result: mcGAS lum)
CC(C)(C)c1nn(-c2cccc(Cl)c2)c2c1C(c1cccc(F)c1)SCC(=O)N2CC(=O)NCc1ccccn1 (stereo not drawn)	none
O=C1NC(=O)N(c2ccc(Cl)cc2)C(=O)/C1=C/c1ccc([N+](=O)[O-])o1	mcGAS lum 47.1
O=[N+]([O-])c1ccc(O)c(Cl)c1	none (no result: mcGAS lum)
Cc1ccc(/C=C2\C(=O)NC(=O)N(c3ccc(Cl)cc3)C2=O)o1	none
O=[N+]([O-])c1ccc(O)c([N+](=O)[O-])c1	hcGAS lum 72.1 (no result: mcGAS lum)
CCC(NC)c1nc2ccccc2c(=O)n1-c1ccc(F)cc1 (stereo not drawn)	none (no result: mcGAS lum)
CCOC(=O)CCC(=O)Nc1ccc2[nH]cc(CCN3CCOCC3)c2c1	none
O=[N+]([O-])c1cc(O)c(O)c([N+](=O)[O-])c1	none
COc1ccc(CCN(Cc2ccco2)C(=O)CN(CCN2CCOCC2)C(=O)COc2ccccc2)cc1OC	none (no result: NPYLR7 agonist)
Nc1c2c(nc3sc4c(c13)CCCC4)CCCCC2	NPYLR7 agonist 42.4
O=[N+]([O-])c1ccc(Cl)c2nonc12	NPYLR7 agonist 139.0
O=c1c2ccccc2nc(CCl)n1-c1ccc(F)cc1	mcGAS lum 48.2
O=[N+]([O-])c1cc(Cl)ccc1Cl	none
C#CCN(C)S(=O)(=O)c1ccc(Cn2nc(C(=O)Nc3nncs3)c3ccccc32)cc1	none
O=c1c2c3c(sc2nc(SCCS(=O)(=O)F)n1-c1ccccc1)CCCC3	none
Cc1cc(NC(=O)c2nn(Cc3ccc(S(=O)(=O)N(C)c4ccccc4)cc3)c3ccccc23)n(C)n1	none
COCCn1c(C)cc2c(c1=O)C1(C(=O)N(C)c3ccccc31)C(C(=O)OC)C(=N)O2 (stereo not drawn)	none
CC1=C(C(=O)OC(C)C)C2(C(=O)Nc3ccccc32)C(C#N)C(=N)O1 (stereo not drawn)	none
